Only some compounds are listed: those with a hit (about 3% of all), similar ones and a draw of the others.
ALOX15B inhib: inhibitors of human 15-lipoxygenase 2 (ALOX15B); purified 15hLO-2, xylenol orange hydroperoxide absorbance; Potency, µM (titrated, usually from 57.1 µM), for inactives: top-dose activity change, negative = inhibition, most hits filed as inhibitors; 110,000 compounds, 0.56% hits; further: potency means the concentration at half of the fitted maximal effect; nearly all actives have a fitted effect of over 60% in size
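Purified human 15hLO-2 (50 nM) preincubated 15 min with compound, then 45 uM arachidonic acid for 90 min at RT in 25 mM Hepes pH 7.5, 0.01% Triton X-100. Hydroperoxide detected by Fe-xylenol orange; 573/405 nm absorbance ratio.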
12-hLO inh: inhibitors of human 12-lipoxygenase (ALOX12) | P18054 | purified 12-hLO, xylenol orange hydroperoxide absorbance | Potency, µM (top dose mostly 57.1 µM), without a hit: at the highest dose activity change, negative = inhibition, most hits filed as inhibitors | 150,000 compounds, 0.12% hits | AID 1452; further: potency means the concentration at half of the fitted maximal effect; nearly all actives have a fitted effect of over 55% in size
Target sequence (P18054 whole entry, looked up): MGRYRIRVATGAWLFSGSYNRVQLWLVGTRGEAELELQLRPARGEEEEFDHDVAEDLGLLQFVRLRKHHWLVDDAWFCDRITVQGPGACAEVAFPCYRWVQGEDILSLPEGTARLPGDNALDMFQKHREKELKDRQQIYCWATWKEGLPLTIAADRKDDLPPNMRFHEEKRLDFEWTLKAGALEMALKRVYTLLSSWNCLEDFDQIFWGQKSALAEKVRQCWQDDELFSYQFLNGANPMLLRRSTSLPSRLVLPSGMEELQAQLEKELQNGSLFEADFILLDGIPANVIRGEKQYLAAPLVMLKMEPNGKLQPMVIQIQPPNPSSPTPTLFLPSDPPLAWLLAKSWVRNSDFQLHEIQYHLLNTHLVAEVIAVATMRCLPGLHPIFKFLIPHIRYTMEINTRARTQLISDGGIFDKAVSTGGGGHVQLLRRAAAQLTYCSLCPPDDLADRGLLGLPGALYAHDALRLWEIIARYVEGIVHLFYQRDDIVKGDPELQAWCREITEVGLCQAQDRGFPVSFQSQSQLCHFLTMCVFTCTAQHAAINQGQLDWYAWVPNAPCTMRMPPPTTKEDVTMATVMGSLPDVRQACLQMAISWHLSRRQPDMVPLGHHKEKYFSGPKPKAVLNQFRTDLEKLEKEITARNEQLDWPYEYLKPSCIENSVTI
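Hydroperoxide output read as Fe(III)-xylenol orange absorbance, 573-to-405 nm ratio, after 30 min reaction with 40 uM arachidonic acid. Enzyme: 150 nM purified human 12hLO, 15 min compound preincubation; 25 mM Hepes pH 7.0, room temperature.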
IMPase inh: cell-permeable inhibitors of inositol monophosphatase (IMPase); P97697; CHO-M1 cells, IP1 accumulation, HTRF TR-FRET ratio; inhibition (IP1 accumulation), % at 46.1 µM; 120,000 tested, under 10 active; active means well fitted curve in the direction sought with a large enough effect in the signal ratio, not every such curve was filed as active; inconclusive means small, poorly fitted or top-dose-only effect, or a change in a side signal; inactive means no such curve, though single readings can be large or run the other way; the % refers to the signal ratio;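 further: cells stimulated with carbachol in lithium chloride buffer; plate controls were DMSO basal wells for no effect and reference inhibitor wells for full effect; higher means more IMPase inhibition seen as more IP1 and lower FRET ratio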
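Seeded CHO-M1 cells were dosed with compound at up to 46 uM, stimulated with carbachol for 30 min, then lysed in IP-One detection reagents. Higher IP1 lowers the TR-FRET signal.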
PNC assembly inh: blocks assembly of the perinucleolar compartment; PC3M PTB-GFP, PNC prevalence imaging, 16 h; hits give low values; 140,000 compounds, 3.1% hits; activity change (PNC), negative = inhibition, % at 10 µM; AID 2417;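 active means readout at or below -70, meaning at least 70% loss of cells showing the perinucleolar compartment, a nuclear body marking cancer cells; inconclusive means readout between -30 and a set limit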;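 further: plate controls were DMSO wells for no effect and camptothecin positive control wells for full effect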
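Compounds are pinned in duplicate onto adhered PC3M cells stably expressing GFP-tagged PTB and incubated 16 h at 37 C. Cells are then fixed, nuclei stained with Hoechst, and PNC-positive cells counted.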
Active calls of the source: *; ? = inconclusive; nt = no result shown; [ ] = dose if it differs, or a comment. Unless noted, the call rests on the fitted dose curve; in most records, active means well fitted curve in the direction sought with a large enough effect; inconclusive means small, poorly fitted or top-dose-only effect, or another doubt; inactive means no such curve, though single readings can be large; an effect the other way counts as inactive or inconclusive. Unless noted, on the % scale 0 is the no-effect control and ±100 the full control effect.

SMILES | ALOX15B inhib | 12-hLO inh | IMPase inh | PNC assembly inh
NNC(=O)c1cc(Br)cs1 | nt | 0.0% | nt | -5.9
O=C(NC(=S)Nc1ccc(CN2CCOCC2)cc1)c1cccc([N+](=O)[O-])c1 | nt | -3.2% | nt | -100.0*
O=c1cnc2cnc(Nc3ccccc3)nc2n1C1CC1 | -10.3% | nt | nt | nt
O=C(O)c1ccc(N2CCCCC2)cc1 | 4.7% | -3.3% | 18.9 | 12.4
CC(C)n1c(-c2cccnc2)nc2cnccc21 | nt | 1.6% | 0.7 | -100.0*
O=C(C1CCCN1C(=O)c1cccs1)N1CCc2ccccc21 (configuration not stated) | -0.5% | -0.5% | -1.6 | -97.9*
CCOC(=O)c1c(C)nc2c(C#N)cnn2c1C | -1.6% | 3.4% | 10.8 | 26.0
Brc1ccc(-c2nnc(-c3ccccc3Br)o2)cc1 | 1.6% | -18.4% | 9.7 | 20.1
Cc1ccc2c(CC(=O)N3CCN(S(=O)(=O)c4ccc5c(c4)OCCO5)CC3)coc2c1 | -7.6% | -16.0% | 6.0 | 22.8
Cc1cccc2cc(CN(Cc3ccco3)C(c3nnnn3CCc3ccccc3)C(C)C)c(=O)[nH]c12 (configuration not stated) | 18.7% | -27.0% | 6.7 | -99.3*
N#C/C(=C/c1ccc(Br)o1)C(N)=O | nt | -1.3% | nt | -87.1*
Cc1cc(SC(C)C(=O)Nc2ncc(Cl)cc2Cl)nc2ccccc12 (configuration not stated) | nt | 2.1% | nt | -92.0*
CCOC(=O)CN1C(=O)N[C@@H](c2ccccc2)[C@H](C(C)=O)[C@H]1C | nt | 1.5%[11.4 µM] | nt | nt
CC1CCCCN1C(=O)CSc1nnc(Cc2ccccc2)n1C (configuration not stated) | nt | -2.1% | -2.7 | -100.0*
CCC1C/C(=C/c2ccco2)C(=O)/C(=C/c2ccco2)C1 (configuration not stated) | nt | -15.8% | 7.2 | -119.3*
COc1ccc(-c2noc(-c3ccccc3F)n2)cc1 | 10.4% | -2.1% | -6.0 | 5.0
C#CCN1C(C)=C(C(=O)OC)[C@@H](c2cccc([N+](=O)[O-])c2)C(C(=O)OCC)=C1C | -8.9% | -3.8% | 10.7 | nt
O=c1cnc2cnc(Oc3ccccc3)nc2n1C1CC1 | -3.7% | nt | nt | nt
CCCCCn1c2nc3ccccc3nc2c2c(=O)n(CC3CCCO3)c(C)nc21 (configuration not stated) | -8.3% | -0.2% | 3.6 | -26.9
O=C(CCc1ccccc1)NC(NC(=S)Nc1cccc(Cl)c1)C(Cl)(Cl)Cl (configuration not stated) | nt | -0.8% | 6.1 | -118.9*
N#Cc1nc(-c2cccs2)oc1N1CCN(c2ccccc2)CC1 | -4.8% | 1.0% | -5.0 | 1.1
CS(=O)(=O)Nc1ccc(Br)cc1C(=O)c1ccccc1 | -6.1% | -1.8% | -2.2 | -83.7*
COc1ccc(-c2nc(C(N)=O)c3[nH]c(=O)n(-c4cccc(Cl)c4)c3n2)cc1OC | 3.7%[2.29 µM] | -1.9% | 4.3 | -14.8
Cc1nnc(NC(=O)C(C)Oc2ccc3c(C)cc(=O)oc3c2)s1 (configuration not stated) | -4.3% | 7.2% | 12.3 | -106.5*
Cc1ccc(-c2cc(C(=O)Nc3nn[nH]n3)c3ccccc3n2)cc1 | -8.5% | -0.4% | 0.6 | -3.8
SMILES | ALOX15B inhib | 12-hLO inh | IMPase inh | PNC assembly inh
Cc1onc(-c2ccccc2Cl)c1C(=O)Nc1ccc(-c2cn3cccnc3n2)cc1 | -3.8% | -0.7% | -6.9 | -91.1*
Cc1ccc(CSc2nnc(-c3ccc(S(=O)(=O)N4CCCC4)cc3)o2)cc1 | 2.1% | -1.3% | -1.0 | -91.5*
CC(C)(C)OC(=O)N1CCC[C@H]1c1nnc(SCc2ccccc2Cl)o1 | -2.3% | 1.5% | 4.1 | -113.7*
CCCCc1cc2c(cn1)C(=O)C(C)(OC(C)=O)C(=O)C2 (configuration not stated) | nt | 0.0%[11.4 µM] | nt | nt
CCN(CC)c1ccc(/C=N/NC(=O)c2ccco2)cc1 | nt | -0.1% | nt | -93.8*
COc1ccc(CCNc2nnc(Sc3nnnn3-c3ccccc3)s2)cc1OC | -5.8% | -3.2% | 9.1 | -96.5*
N#Cc1cccc(C(c2nnnn2C2CCCC2)N2CCC(Cc3ccccc3)CC2)c1 (configuration not stated) | nt | 2.9% | 0.5 | -100.0*
Cc1ccccc1Nc1cccc2nonc12 | nt | -2.2% | nt | -99.4*
O=c1cc(-c2ccccc2)[nH]c2ccc(Cl)cc12 | 1.2%[0.0915 µM] | 2.4%[0.00818 µM] | nt | nt
Nc1nonc1-c1noc(-c2ccccc2)n1 | nt | -1.1% | -4.2 | -100.0*
Cc1ccccc1OCc1nc2ccccc2c(=O)n1NC(=O)c1ccco1 | nt | -4.9% | 1.1 | -100.0*
COc1ccc(CN(C(=O)c2cnccn2)C(C(=O)Nc2ccc(F)cc2)c2ccccc2)cc1 (configuration not stated) | nt | 1.5% | 3.6[0.0738 µM] | -95.0*
N=c1c2c(-c3ccccc3)c(-c3ccccc3)n(Cc3ccco3)c2ncn1CCCn1ccnc1 | nt | 2.0% | nt | -98.3*
Cn1cc(Cl)c(C(=O)NC2CCCCCC2)n1 | 1.4% | -1.3% | -0.2 | -2.4
O=C(O)C[C@H]1OCC=C2C[N@@+]3([O-])CC[C@]45c6ccccc6N[C@@H]4[C@@H]1[C@H]2C[C@H]53 | -2.1%[11.4 µM] | 4.9%[11.4 µM] | nt | nt
CC1(C)NC(=O)N(CCCCOc2cccc(C(F)(F)F)c2)C1=O | -11.2% | -0.5% | 4.3 | ?
CN=c1nc(-c2ccccc2)n(-c2ccccc2)s1 | 1µM* | ? | 13.5 | nt
Cc1ccc(-n2[nH]c(C)c(C=Nc3ccc(S(=O)(=O)N4CCOCC4)cc3)c2=O)c(C)c1 | nt | -2.1% | -3.4 | 68.2
CC(=O)Oc1c(/C=C(\C#N)C(N)=O)[nH]c2ccccc12 | nt | ? | nt | 19.3
Cc1sc2nc(SCC(=O)NCc3ccco3)n(-c3ccccc3)c(=O)c2c1C | -5.8% | 1.2% | -4.9 | -83.7*
O=C(O)[C@H]1CCCNC1 | 16.7% | 2.9% | -2.8 | nt
CN1CCN(c2ncc3nc(-c4ccc(Cl)cc4)c(=O)n(C)c3n2)CC1 | 10.4% | nt | nt | nt
CC1CCC(C(C)C)C(OCC(O)CN2CCN(Cc3ccccc3)CC2)C1 (configuration not stated) | 70.4% | -1.9% | 9.8 | -2.4
Cc1ccc(-c2cc3nc(C)cc(NCc4ccco4)n3n2)cc1 | 25.7% | 2.8% | -4.1 | -104.1*
COc1cccc(-c2cc(C(=O)N3C(C)CCCC3C)no2)c1 (configuration not stated) | 4.6% | -0.1% | 6.0 | -90.6*
Cn1c(=O)c2c(nc(/C=C\c3cccc(Cl)c3)n2C)n(C)c1=O | -5.7% | -2.1% | -3.7 | nt
COCC(=O)N1CCC2(CC1)CCN(C(=O)NC(C)C)CC2 | 5.4% | -1.3% | nt | nt
CCN1C(=O)c2cccc3c(S(=O)(=O)N(C(=O)c4cccnc4)c4ccc(OC)cc4)ccc1c23 | nt | 3.1% | nt | ?
